# Columns and labels:
# Assay in all cases: DAPPL (digital affinity profiling via proximity ligation, sequencing); 10 mM Tris-HCl pH 7.5, 50 mM NaCl, 1 mM DTT, 4% glycerol, room temperature, 30 min; GST-TFs on glutathione beads, 16-mer random dsDNA library, 0.1% formaldehyde crosslink after washing; high values mean tight binding
# FEV = target: T1, FEV (Homo sapiens, UniProt Q99581 1-238); conditions: protein: recombinant; tags: N-terminal GST; dsDNA, one strand shown
# T1 sequence: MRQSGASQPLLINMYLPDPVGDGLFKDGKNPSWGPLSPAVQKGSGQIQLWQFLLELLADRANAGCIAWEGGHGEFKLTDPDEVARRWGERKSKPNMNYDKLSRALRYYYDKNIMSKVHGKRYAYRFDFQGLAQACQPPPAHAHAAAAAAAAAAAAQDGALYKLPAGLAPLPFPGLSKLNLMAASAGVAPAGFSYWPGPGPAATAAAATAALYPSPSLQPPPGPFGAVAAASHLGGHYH
# Outline: (§1)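 Binding signal is each hexamer's read frequency for a factor divided by its frequency in the tag-only sample. The factors were GST-fused human transcription factors from yeast, captured on glutathione beads, DNA-barcoded and pooled with that sample. Pools were incubated with 200 nmole of a random double-stranded 16-mer DNA library in Tris/NaCl/DTT/glycerol buffer at room temperature for 30 min, then washed, crosslinked with 0.1% formaldehyde, proximity-ligated with BsaI/T4 ligase (1 h, 37 °C), PCR-amplified and sequenced on an Illumina NextSeq500.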
# ETV5 = ETV5 (Homo sapiens, UniProt P41161 1-510); conditions: protein: recombinant; tags: N-terminal GST; dsDNA, one strand shown
# Outline: as §1
# HSF1 = HSF1 (Homo sapiens, UniProt Q00613 1-529); conditions: protein: recombinant; tags: N-terminal GST; chain copies: 3; dsDNA, one strand shown
# Outline: as §1
# ELF4 = ELF4 (Homo sapiens, UniProt Q99607 1-663); conditions: protein: recombinant; tags: N-terminal GST; dsDNA, one strand shown
# Outline: as §1
# ELK4 = target: T2, ELK4 (Homo sapiens, UniProt P28324-2 1-405); conditions: protein: recombinant; tags: N-terminal GST; dsDNA, one strand shown
# T2 sequence: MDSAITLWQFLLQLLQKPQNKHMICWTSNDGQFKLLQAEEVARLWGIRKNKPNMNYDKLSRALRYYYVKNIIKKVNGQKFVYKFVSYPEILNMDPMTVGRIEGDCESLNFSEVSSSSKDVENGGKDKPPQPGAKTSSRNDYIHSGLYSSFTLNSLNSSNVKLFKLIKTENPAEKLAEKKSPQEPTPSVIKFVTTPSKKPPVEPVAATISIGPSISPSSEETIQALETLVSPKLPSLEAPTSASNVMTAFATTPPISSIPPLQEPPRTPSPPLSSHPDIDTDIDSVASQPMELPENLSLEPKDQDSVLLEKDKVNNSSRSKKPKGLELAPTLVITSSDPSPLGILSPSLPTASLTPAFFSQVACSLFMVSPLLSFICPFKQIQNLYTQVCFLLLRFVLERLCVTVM
# Outline: as §1
# ETV2 = target: T3, ETV2 (Homo sapiens, UniProt O00321 1-342); conditions: protein: recombinant; tags: N-terminal GST; dsDNA, one strand shown
# T3 sequence: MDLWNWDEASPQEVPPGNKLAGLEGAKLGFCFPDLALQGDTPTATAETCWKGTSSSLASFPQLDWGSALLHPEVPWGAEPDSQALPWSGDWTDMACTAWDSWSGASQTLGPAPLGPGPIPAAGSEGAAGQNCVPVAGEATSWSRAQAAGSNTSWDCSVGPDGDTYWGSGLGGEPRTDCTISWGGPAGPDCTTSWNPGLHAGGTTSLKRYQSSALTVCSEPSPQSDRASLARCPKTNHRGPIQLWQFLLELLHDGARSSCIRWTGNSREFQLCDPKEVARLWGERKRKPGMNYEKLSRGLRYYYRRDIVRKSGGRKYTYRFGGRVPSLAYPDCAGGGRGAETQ
# Outline: as §1
# ELF3 = target: T4, ELF3 (Homo sapiens, UniProt P78545 1-371); conditions: protein: recombinant; tags: N-terminal GST; dsDNA, one strand shown
# T4 sequence: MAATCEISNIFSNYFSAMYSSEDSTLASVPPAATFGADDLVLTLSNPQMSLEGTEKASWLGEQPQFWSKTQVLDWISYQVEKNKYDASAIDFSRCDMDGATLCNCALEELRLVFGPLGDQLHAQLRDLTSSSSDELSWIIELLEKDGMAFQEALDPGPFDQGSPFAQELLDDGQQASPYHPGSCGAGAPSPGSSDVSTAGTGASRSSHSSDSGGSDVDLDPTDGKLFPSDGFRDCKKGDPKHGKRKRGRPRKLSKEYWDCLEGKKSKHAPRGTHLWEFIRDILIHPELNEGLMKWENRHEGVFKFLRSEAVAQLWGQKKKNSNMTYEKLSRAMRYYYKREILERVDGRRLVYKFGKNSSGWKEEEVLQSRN
# Outline: as §1
# CRX = CRX (Homo sapiens, UniProt O43186 1-299); conditions: protein: recombinant; tags: N-terminal GST; dsDNA, one strand shown
# Outline: as §1
# ETV1 = ETV1 (Homo sapiens, UniProt P50549 1-477); conditions: protein: recombinant; tags: N-terminal GST; dsDNA, one strand shown
# Outline: as §1
# ERF = target: T5, ERF (Homo sapiens, UniProt P50548 1-548); conditions: protein: recombinant; tags: N-terminal GST; dsDNA, one strand shown
# T5 sequence: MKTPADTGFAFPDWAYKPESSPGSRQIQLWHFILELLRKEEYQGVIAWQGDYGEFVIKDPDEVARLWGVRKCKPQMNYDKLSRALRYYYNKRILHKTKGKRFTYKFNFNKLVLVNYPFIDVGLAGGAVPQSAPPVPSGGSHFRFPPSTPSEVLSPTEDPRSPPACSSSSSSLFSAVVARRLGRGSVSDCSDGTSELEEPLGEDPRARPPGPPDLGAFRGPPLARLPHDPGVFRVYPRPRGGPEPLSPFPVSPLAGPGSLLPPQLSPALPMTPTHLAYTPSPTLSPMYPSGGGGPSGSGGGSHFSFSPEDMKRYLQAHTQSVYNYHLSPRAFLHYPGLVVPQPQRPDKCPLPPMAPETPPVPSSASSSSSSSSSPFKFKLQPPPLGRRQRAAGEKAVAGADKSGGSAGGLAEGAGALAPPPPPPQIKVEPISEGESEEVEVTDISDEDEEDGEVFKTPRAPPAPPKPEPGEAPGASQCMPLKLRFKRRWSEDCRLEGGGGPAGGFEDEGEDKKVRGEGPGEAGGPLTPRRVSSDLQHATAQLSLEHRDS
# Outline: as §1
# ETV3L = target: T6, ETV3L (Homo sapiens, UniProt Q6ZN32 1-361); conditions: protein: recombinant; tags: N-terminal GST; dsDNA, one strand shown
# T6 sequence: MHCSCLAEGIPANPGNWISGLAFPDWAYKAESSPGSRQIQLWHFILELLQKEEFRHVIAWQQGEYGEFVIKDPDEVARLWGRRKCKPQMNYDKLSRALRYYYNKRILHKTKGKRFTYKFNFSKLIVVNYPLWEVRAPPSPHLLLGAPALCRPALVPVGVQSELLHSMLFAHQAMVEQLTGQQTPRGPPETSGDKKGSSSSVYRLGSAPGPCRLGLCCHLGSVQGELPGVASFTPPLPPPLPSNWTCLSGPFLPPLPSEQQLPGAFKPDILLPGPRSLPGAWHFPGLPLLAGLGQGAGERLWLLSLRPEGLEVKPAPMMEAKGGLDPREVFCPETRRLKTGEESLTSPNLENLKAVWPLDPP
# Outline: as §1
# ETS2 = target: T7, ETS2 (Homo sapiens, UniProt P15036 1-469); conditions: protein: recombinant; tags: N-terminal GST; dsDNA, one strand shown
# T7 sequence: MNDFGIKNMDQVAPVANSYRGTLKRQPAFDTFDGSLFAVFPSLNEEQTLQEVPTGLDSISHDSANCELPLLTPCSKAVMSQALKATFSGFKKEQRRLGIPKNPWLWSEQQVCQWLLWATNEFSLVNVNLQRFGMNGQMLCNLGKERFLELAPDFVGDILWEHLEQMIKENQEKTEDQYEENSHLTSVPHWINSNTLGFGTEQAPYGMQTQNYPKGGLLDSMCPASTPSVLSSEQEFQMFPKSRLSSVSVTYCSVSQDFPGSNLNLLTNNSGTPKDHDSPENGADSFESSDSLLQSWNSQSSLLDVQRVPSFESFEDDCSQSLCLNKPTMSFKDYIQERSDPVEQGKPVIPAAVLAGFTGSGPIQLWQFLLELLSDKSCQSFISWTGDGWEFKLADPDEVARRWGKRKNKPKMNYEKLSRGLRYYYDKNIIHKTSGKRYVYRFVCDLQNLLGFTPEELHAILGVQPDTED
# Outline: as §1
# SPDEF = target: T8, SPDEF (Homo sapiens, UniProt O95238 1-335); conditions: protein: recombinant; tags: N-terminal GST; dsDNA, one strand shown
# T8 sequence: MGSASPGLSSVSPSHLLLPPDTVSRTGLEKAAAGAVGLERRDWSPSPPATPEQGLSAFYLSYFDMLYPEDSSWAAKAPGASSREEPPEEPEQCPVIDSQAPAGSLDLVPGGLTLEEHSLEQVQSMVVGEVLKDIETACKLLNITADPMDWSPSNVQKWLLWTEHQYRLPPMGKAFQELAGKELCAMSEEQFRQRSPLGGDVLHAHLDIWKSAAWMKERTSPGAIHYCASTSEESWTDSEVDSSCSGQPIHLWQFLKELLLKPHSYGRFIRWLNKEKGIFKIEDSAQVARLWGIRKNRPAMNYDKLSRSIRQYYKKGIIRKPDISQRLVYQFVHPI
# Outline: as §1
# ETV7 = target: T9, ETV7 (Homo sapiens, UniProt Q9Y603 1-341); conditions: protein: recombinant; tags: N-terminal GST; dsDNA, one strand shown
# T9 sequence: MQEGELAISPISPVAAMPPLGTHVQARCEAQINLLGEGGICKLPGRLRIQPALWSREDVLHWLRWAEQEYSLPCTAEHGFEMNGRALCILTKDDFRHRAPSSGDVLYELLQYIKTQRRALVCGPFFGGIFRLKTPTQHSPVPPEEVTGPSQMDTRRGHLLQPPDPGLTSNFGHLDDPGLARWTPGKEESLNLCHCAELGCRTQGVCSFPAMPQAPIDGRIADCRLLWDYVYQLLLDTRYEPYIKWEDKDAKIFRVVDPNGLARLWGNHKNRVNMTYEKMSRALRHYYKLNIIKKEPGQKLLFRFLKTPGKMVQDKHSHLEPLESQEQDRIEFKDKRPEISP
# Outline: as §1
# ELF5 = target: T10, ELF5 (Homo sapiens, UniProt Q9UKW6-2 1-255); conditions: protein: recombinant; tags: N-terminal GST; dsDNA, one strand shown
# T10 sequence: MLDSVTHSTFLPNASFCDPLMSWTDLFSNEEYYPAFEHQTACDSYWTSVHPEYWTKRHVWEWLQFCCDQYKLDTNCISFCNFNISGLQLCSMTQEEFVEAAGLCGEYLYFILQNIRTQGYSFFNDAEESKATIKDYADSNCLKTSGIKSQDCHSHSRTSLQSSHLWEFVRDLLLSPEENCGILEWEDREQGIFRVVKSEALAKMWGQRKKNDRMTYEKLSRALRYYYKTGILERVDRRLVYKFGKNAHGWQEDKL
# Outline: as §1
# ETV3 = target: T11, ETV3 (Homo sapiens, UniProt P41162-2 1-143); conditions: protein: recombinant; tags: N-terminal GST; dsDNA, one strand shown
# T11 sequence: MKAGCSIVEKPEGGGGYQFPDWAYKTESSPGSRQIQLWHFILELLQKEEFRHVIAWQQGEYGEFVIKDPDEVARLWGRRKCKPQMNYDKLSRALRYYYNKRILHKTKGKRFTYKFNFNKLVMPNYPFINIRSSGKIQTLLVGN
# Outline: as §1
# ETV6 = ETV6 (Homo sapiens, UniProt P41212 1-452); conditions: protein: recombinant; tags: N-terminal GST; dsDNA, one strand shown
# Outline: as §1
# ETV5, sequence (P41161 whole entry): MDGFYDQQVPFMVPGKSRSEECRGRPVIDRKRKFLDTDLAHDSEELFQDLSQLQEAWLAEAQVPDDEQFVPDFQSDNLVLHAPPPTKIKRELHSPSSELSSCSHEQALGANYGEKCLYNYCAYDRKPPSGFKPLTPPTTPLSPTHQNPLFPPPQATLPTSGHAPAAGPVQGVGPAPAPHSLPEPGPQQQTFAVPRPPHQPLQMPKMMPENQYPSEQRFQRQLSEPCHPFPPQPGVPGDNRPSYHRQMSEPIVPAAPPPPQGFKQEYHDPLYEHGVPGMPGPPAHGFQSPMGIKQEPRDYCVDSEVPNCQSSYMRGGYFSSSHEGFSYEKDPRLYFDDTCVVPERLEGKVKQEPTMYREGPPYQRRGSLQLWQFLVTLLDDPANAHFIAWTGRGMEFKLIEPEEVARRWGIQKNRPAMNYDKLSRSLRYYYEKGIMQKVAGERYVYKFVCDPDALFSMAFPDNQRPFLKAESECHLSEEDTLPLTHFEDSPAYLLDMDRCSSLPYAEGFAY
# HSF1, sequence (Q00613 whole entry): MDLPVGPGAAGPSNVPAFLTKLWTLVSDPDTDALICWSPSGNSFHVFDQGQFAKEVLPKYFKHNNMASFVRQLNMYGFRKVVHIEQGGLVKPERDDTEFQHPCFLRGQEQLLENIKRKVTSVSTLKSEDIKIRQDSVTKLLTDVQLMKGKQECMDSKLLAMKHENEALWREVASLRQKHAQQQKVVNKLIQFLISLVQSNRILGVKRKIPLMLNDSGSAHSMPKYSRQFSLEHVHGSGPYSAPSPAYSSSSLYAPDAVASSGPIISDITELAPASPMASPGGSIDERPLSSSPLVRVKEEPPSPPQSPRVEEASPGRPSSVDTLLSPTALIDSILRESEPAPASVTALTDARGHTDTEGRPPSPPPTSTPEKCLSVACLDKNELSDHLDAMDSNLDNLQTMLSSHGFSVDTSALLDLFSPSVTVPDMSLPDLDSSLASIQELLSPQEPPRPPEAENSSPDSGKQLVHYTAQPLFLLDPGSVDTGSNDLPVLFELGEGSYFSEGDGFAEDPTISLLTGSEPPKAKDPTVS
# ETV6, sequence (P41212 whole entry): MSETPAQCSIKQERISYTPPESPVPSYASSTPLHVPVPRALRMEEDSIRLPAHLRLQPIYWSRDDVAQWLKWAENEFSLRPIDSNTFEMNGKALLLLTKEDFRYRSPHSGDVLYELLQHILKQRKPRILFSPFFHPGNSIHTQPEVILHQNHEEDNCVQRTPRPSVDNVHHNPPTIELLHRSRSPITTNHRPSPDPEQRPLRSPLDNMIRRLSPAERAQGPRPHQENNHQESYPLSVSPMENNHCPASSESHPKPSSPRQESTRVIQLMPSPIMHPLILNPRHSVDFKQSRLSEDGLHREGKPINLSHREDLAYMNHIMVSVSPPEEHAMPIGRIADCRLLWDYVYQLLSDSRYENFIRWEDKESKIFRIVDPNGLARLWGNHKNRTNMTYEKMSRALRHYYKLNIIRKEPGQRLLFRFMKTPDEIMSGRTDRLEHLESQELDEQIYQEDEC
# CRX, sequence (O43186 whole entry): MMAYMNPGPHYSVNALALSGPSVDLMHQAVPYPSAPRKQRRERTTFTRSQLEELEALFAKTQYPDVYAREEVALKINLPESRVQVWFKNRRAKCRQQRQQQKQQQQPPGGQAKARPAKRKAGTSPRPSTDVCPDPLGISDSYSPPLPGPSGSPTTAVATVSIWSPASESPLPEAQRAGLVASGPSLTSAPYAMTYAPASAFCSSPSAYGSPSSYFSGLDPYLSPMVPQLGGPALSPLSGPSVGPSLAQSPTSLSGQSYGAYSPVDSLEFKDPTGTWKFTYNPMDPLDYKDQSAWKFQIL
# ETV1, sequence (P50549 whole entry): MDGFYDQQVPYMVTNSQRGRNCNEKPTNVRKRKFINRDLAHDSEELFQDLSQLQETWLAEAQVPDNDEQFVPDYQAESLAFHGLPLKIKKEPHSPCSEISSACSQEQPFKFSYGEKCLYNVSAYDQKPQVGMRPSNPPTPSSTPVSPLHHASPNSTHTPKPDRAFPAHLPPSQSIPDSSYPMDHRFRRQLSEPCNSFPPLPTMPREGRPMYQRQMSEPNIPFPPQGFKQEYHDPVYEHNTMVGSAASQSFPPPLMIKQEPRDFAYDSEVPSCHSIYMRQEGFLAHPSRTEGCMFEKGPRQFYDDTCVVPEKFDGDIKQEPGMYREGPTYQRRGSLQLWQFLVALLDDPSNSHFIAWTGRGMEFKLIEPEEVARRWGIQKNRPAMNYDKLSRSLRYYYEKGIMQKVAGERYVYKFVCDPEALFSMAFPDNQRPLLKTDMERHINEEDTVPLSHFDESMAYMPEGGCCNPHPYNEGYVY
# ELF4, sequence (Q99607 whole entry): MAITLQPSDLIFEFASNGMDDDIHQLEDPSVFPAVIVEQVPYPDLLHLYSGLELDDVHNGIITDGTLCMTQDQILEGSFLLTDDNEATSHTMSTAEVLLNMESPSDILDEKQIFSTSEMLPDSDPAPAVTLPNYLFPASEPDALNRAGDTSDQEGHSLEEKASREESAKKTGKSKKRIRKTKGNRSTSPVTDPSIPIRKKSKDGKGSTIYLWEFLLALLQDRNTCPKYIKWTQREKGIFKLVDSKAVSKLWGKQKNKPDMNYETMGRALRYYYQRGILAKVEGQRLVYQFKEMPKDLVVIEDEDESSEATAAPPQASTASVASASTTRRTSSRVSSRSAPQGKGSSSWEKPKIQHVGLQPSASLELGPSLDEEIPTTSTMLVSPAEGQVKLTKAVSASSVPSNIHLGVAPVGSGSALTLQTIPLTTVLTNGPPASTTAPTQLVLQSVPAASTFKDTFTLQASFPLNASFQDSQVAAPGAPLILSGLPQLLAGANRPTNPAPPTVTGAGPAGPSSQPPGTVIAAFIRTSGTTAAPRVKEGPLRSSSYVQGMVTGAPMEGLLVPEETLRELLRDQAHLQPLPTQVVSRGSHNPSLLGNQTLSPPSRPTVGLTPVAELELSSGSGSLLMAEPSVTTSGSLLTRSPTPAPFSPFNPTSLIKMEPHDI
Sequence,binding signal (FEV),binding signal (ETV5),binding signal (HSF1),binding signal (ELF4),binding signal (ELK4),binding signal (ETV2),binding signal (ELF3),binding signal (CRX),binding signal (ETV1),binding signal (ERF),binding signal (ETV3L),binding signal (ETS2),binding signal (SPDEF),binding signal (ETV7),binding signal (ELF5),binding signal (ETV3),binding signal (ETV6)
TGCAAA,"1.12 fold enrichment (6-mer frequency, TF over GST control)","1.09 fold enrichment (6-mer frequency, TF over GST control)","1.06 fold enrichment (6-mer frequency, TF over GST control)","1.13 fold enrichment (6-mer frequency, TF over GST control)","1.14 fold enrichment (6-mer frequency, TF over GST control)","1.08 fold enrichment (6-mer frequency, TF over GST control)","1.2 fold enrichment (6-mer frequency, TF over GST control)","1.01 fold enrichment (6-mer frequency, TF over GST control)","1.14 fold enrichment (6-mer frequency, TF over GST control)","1.13 fold enrichment (6-mer frequency, TF over GST control)","1.15 fold enrichment (6-mer frequency, TF over GST control)","1.05 fold enrichment (6-mer frequency, TF over GST control)","1.1 fold enrichment (6-mer frequency, TF over GST control)","1.09 fold enrichment (6-mer frequency, TF over GST control)","1.05 fold enrichment (6-mer frequency, TF over GST control)","1.06 fold enrichment (6-mer frequency, TF over GST control)","1.06 fold enrichment (6-mer frequency, TF over GST control)"
TTCATA,"1.12 fold enrichment (6-mer frequency, TF over GST control)","1.1 fold enrichment (6-mer frequency, TF over GST control)","1.05 fold enrichment (6-mer frequency, TF over GST control)","1.19 fold enrichment (6-mer frequency, TF over GST control)","1.2 fold enrichment (6-mer frequency, TF over GST control)","1.06 fold enrichment (6-mer frequency, TF over GST control)","1.24 fold enrichment (6-mer frequency, TF over GST control)","1.2 fold enrichment (6-mer frequency, TF over GST control)","1.24 fold enrichment (6-mer frequency, TF over GST control)","1.19 fold enrichment (6-mer frequency, TF over GST control)","1.23 fold enrichment (6-mer frequency, TF over GST control)","1.15 fold enrichment (6-mer frequency, TF over GST control)","1.1 fold enrichment (6-mer frequency, TF over GST control)","1.12 fold enrichment (6-mer frequency, TF over GST control)","1.15 fold enrichment (6-mer frequency, TF over GST control)","1.16 fold enrichment (6-mer frequency, TF over GST control)","1.14 fold enrichment (6-mer frequency, TF over GST control)"

# Reference: paper PMC7862700, “An all-to-all approach to the identification of sequence-specific readers for epigenetic DNA modifications on cytosine”
